Assay outcomes from PubChem.
PNC assembly inh: perinucleolar compartment assembly inhibition; PC3M PTB-GFP, PNC prevalence imaging, 16 h; hits give low values; activity change (PNC), negative = inhibition, % at 10 µM; 140,000 compounds, 3.1% hits; AID 2417;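 active means readout at or below -70, meaning at least 70% loss of cells showing the perinucleolar compartment, a nuclear body marking cancer cells; inconclusive means readout between -30 and a set limit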;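 further: plate controls were DMSO wells for no effect and camptothecin positive control wells for full effect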
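Read-out is percentage of cells bearing a perinucleolar compartment, from automated 20x imaging of fixed, Hoechst-stained PC3M PTB-GFP cells. Cells were seeded 4 h, then exposed 16 h to compound (23 nl of library stock) in duplicate plates.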
HPGD inh: inhibitors of human 15-hydroxyprostaglandin dehydrogenase (HPGD). 150,000 compounds, 4.3% hits. P15428. AID 894. Potency, µM, inactives show at the highest dose activity change, negative = inhibition, hits mostly inhibitors. purified HPGD, NADH fluorescence kinetic, PGE2 substrate; further: potency means the concentration at half of the fitted maximal effect
Target sequence (P15428 whole entry, looked up): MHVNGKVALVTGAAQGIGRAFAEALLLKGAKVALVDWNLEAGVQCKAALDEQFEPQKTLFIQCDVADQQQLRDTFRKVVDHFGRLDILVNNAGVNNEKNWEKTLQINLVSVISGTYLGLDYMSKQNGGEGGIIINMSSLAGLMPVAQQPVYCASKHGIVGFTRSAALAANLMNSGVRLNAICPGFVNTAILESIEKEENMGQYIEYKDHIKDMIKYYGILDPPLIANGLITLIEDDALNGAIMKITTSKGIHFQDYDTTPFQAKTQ
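NADH formation kinetics: reaction with 30 uM PGE2 and 1 mM NAD+ (final), 20 nM enzyme, Tris-HCl pH 8 with Tween 20, after 15 min compound preincubation at room temperature. Fluorescence change, last versus first of five reads.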
ALDH1A1 inh: blocks purified human ALDH1A1 activity; Potency, µM (titrated, usually from 75.3 µM), inactives show at the highest dose activity, negative = inhibition, actives largely listed as inhibitors; AID 1030; 220,000 compounds, 7.3% hits; Purified ALDH1A1, NADH fluorescence, propionaldehyde substrate;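 further: potency means the concentration at half of the fitted maximal effect; plate controls were no enzyme wells and a reference inhibitor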
KDM4E inh: inhibitors of human JMJD2E histone demethylase | JMJD2E catalytic domain, FDH-coupled NADH fluorescence (FDH is formaldehyde dehydrogenase) | Potency, µM (top dose mostly 57.1 µM), for inactives: at the top dose activity change, negative = inhibition, hits mostly inhibitors | 230,000 compounds, 1.6% hits;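 further: potency means the concentration at half of the fitted maximal effect; 0% = wells with enzyme and -100% = buffer wells without enzyme; nearly all actives have a fitted effect of over 50% in size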
Target sequence (B2RXH2 1-337 limits assumed): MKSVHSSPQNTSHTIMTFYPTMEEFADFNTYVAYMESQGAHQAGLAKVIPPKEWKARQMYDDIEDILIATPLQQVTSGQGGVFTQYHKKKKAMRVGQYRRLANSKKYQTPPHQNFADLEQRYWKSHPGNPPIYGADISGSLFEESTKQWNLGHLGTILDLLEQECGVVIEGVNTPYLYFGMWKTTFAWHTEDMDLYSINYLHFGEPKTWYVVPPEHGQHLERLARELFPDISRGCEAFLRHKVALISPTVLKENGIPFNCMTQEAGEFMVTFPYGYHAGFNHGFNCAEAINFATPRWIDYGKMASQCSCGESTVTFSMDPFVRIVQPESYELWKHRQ
* marks the source's active call; other numbers are inactive results; u = inconclusive; x = no result given; [ ] = remark or other dose. Sampled rows, rich in hits. Any-hit rate of the full collection: about 11%. Unless noted, the call rests on the fitted dose curve; in most records, active means well fitted inhibition curve with a large enough effect (not every such curve was filed as active); inconclusive means small, poorly fitted or top-dose-only effect, or another doubt; inactive means no such curve, though single readings can be large or run the other way. Unless noted, on the % scale 0 is the no-effect control and ±100 the full control effect.

SMILES	PNC assembly inh	HPGD inh	ALDH1A1 inh	KDM4E inh
CC(=O)Nc1ccc(C(=O)N/N=C/c2ccccc2OCc2ccccc2)cc1	x	x	-3%	u
CC1=NN(C(=O)c2ccc(Cn3cc([N+](=O)[O-])cn3)cc2)C(O)(C(F)(F)F)C1 (centres undefined)	u	-10%	4%	-11%
COc1ccc2c(c1)c(C(=O)N/N=C/c1ccc(O)c(O)c1)c(C)n2C	u	u	-14%	14µM*
O=C(CCc1ccccc1)NNC(=S)NC(=O)c1ccc(Cl)cc1	u	-27%	11µM*	-1%
CCOC(=O)C1=C(SCC)c2cc3c(n2C1=O)CCCC3	-23	-5%	u	5%
CCOC(=O)C1(Cc2ccc(Cl)cc2)CCN(C(=O)c2cc(C)nc(C)n2)CC1	x	x	0%	9%
COC(=O)C1=CN(C)C=C(C(=O)OC)C1c1ccccc1Cl	-109*	u	u	u
C(#CCN1CCCC1)CC(c1ccccc1)c1ccccc1	x	x	u	-6%
O=C(Nc1cccc(O)c1)c1cc(S(=O)(=O)N2CCCC2)ccc1Cl	-6	-7%	5µM*	-2%
Cc1nnc(SCC(=O)NNC(=O)c2ccc(Br)cc2)n1C	x	x	-7%	-15%
O=C1c2ccccc2C(Nc2ccc(S(=O)(=O)N3CCOCC3)cc2)N1Cc1ccco1 (centres undefined)	u	-6%	-11%	2%
Cc1cc(Cl)ccc1NNC(=O)c1cccs1	x	x	-5%	-21%
O=C(c1cccc2ccccc12)C1CCCN(C(=O)CCCn2cncn2)C1 (centres undefined)	x	x	10µM*	u
CCCCC/C=C\C/C=C\C/C=C\C/C=C\CCCC(=O)O[C@@H](CO)COCCCCCCCCCCCCCCCC	x	-8%	2%	8%
CCN(CC)CCN1C(=O)C(O)=C(C(=O)c2cc3cccc(OC)c3o2)C1c1ccc(F)cc1 (centres undefined)	x	x	-1%	0%
Oc1ccc(/C=N/NC(=S)Nc2cccnc2)cc1O	-7	-30%	u	16µM*
O=C(CSc1nc2cc(S(=O)(=O)N3CCOCC3)ccc2o1)NC1CCCc2ccccc21 (centres undefined)	u	8.9µM*	2.2µM*	-13%
CCCCCC(=O)/C=C/C=C\CCCCCCCC(=O)O	x	-3%	0%	u
O=C(Nc1ccc(OCC(=O)N2CCC(Cc3ccccc3)CC2)cc1)c1ccco1	u	-17%	10µM*	-7%
Cc1ccc(S(=O)(=O)N2CCCC2C(=O)OCc2ccco2)cc1 (centres undefined)	-108*	-14%	2.8µM*	u
CN(CC(=O)N1CCCCC1)S(=O)(=O)c1cccc2cccnc12	13	16µM*	u	2%
COCCNc1c(-c2cc3ccc(C)c(C)c3[nH]c2=O)nc2ccccn12	x	x	-5%	-2%
CC1CC(C)CN(C(=O)/C(=C\c2ccccc2)c2ccccc2)C1 (centres undefined)	10	11µM*	-9%	-2%
CC(C)(C)N1CC(c2nc3ccccc3n2Cc2ccc(Cl)cc2)CC1=O (centres undefined)	-9	-23%	-11%	u
COc1cc2nc(C3CCC3)nc(N3CCN(c4ccccc4OC)CC3)c2cc1OC	22	-13%	28µM*	-27%
SMILES	PNC assembly inh	HPGD inh	ALDH1A1 inh	KDM4E inh
COc1cc(/C=N/NC(N)=S)ccc1OCC(=O)Nc1ccc(C)cc1	38	-8%	25µM*	3%
Cc1ccc(C(=O)O)cc1NC(=S)NC(=O)c1ccc(-c2ccccc2)cc1	x	x	14µM*	-16%
Brc1nnc2n1-c1ccccc1Sc1ccccc1-2	-23	u	7%	-1%
CCN(CC)S(=O)(=O)c1cccc(C(=O)NC(C(=O)NC2=NCCS2)C(C)C)c1 (centres undefined)	-116*	-6%	-5%	2%
O=C1C2CCC(C2)[C@@H]2CCCCN12 (some centres undefined)	x	-12%	u	x
O=C(CN1CCOCC1)Nc1ccc(S(=O)(=O)NC2CCCCC2)cc1	u	u	u	4%
CCN(CC)S(=O)(=O)c1ccc(N2CCOCC2)c(NC(=O)c2ccccc2)c1	11	-19%	u	-15%
CCC(C)C(=O)Nc1nc2c(s1)C(=O)CC(C)(C)C2 (centres undefined)	-119*	-24%	16µM*	2%
C/C(CCc1ccc2c(c1)OCO2)=N\N=C(/N)SC1CC(=O)N(c2ccccc2F)C1=O (centres undefined)	-21	u	u	9%
CC/C(=N/Nc1cccc(C)c1)c1cnnc(SC)n1	19	-6%	9.5µM*	-28%
O=c1nc(N/N=C/C=C/c2ccccc2)cn[nH]1	x	x	x	3%
CSc1ncccc1C(=O)OCC(=O)NCc1ccc2c(c1)OCO2	x	x	8%	9%
CN(C)CC(O)Cn1c2ccc(Br)cc2c2cc(Br)ccc21 (centres undefined)	x	x	6%	x
COC(=O)N1C2=C(c3ccccc3[C@@H]1CC(=O)Nc1ccc3cc4ccccc4cc3c1)[C@@H]1C(=O)N(c3ccccc3)C(=O)[C@@H]1[C@H](C)C2	x	-13%	-5%[13.5 µM]	u
CCOc1cc(CNCc2ccccn2)ccc1OCC(=O)NC1CCCCC1	29	-3%	-12%	12%
Cc1c(C(=O)NCCSCc2ccc(Cl)cc2Cl)cccc1[N+](=O)[O-]	11	22µM*	u	1%
COc1ccc(C(=O)N2CCC3(CC2)CCN(C(c2ccccc2)c2ccccc2)CC3)cc1	x	-4%	-4%	x
Cc1cc(NCC(C)C)n2ncnc2n1	u	2%	5%	4%
CN(C)/N=C/C=C1\CCC/C(=C/c2cccs2)C1=O	x	x	25µM*	8%
CC(C)C[C@@H](CN(C)N=O)N(C[C@H](Cc1ccccc1)N(CCc1ccccc1)N=O)N=O	x	x	8.9µM*	0%
CN(C)c1ccc(C2NCCS2)cc1 (centres undefined)	u	-18%	1µM*	5%
O=C1OCC2=C1C(c1ccccc1)CC(=O)N2c1ccccc1 (centres undefined)	x	x	4%	8%
COc1ccc(CN(C)Cc2cc(=O)n3ccsc3n2)c(OC)c1OC	x	x	-12%	u
c1ccc(OCCCN2CCCC2)cc1	u	-8%	u	u
COc1ccc(NS(=O)(=O)c2ccc3oc4ccccc4c3c2)cn1	-14	22µM*	8.9µM*	-8%
SMILES	PNC assembly inh	HPGD inh	ALDH1A1 inh	KDM4E inh
COC(=O)C1=C(C)N(Cc2ccccc2)[C@]23O[C@](C(=O)OC)(C(=O)N2C1c1ccccc1)C(C(=O)OC)C3C(=O)OC (some centres undefined)	x	x	-3%[13.5 µM]	x
Cc1ccc(C)c(S(=O)(=O)N/N=C2/CCCc3ccccc32)c1	0	-15%	u	13%
Cc1ccc(F)cc1NC(=O)N1c2ccccc2NC(=O)CC1C (centres undefined)	x	x	x	-3%
Cc1ccsc1C(=O)Nc1ccc2c(c1)OCCO2	-17	32µM*	0%	-5%
CCOc1ccc(/C=C2\SC(=O)N(c3ccc(O)cc3)C2=O)cc1OC	x	x	x	13%
Cc1oc(-c2cccs2)nc1CN1CCC(CO)(CCOc2ccccc2)CC1	x	x	-11%	u
Cc1cc2cc(C(c3nnnn3Cc3ccco3)N3CCc4ccccc43)c(=O)[nH]c2cc1C (centres undefined)	-6	x	7.9µM*	u
COc1ccc([N+](=O)[O-])cc1N(CC(=O)O)S(C)(=O)=O	x	x	32µM*	-3%
